The source made the active and inactive calls. Rule for the calls: active = hit-call score of the fitted dose curve at least 0.9, where 1 is the maximum; inactive = score below 0.9.
Key:
Conditions in all cases: mRNA level, 48 h; actives raise or lower the signal
CYP2E1 (gene 1571) = test: LTEA_HepaRG_CYP2E1: Life Technologies and Expression Analysis (LTEA) Assay for CYP2E1 using HepaRG (AID 2283485)
Method in brief: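 Human liver line HepaRG, plated 48 h, then serum-free induction medium + chemical x 48 h; 8-pt CRC from 100 uM, half-log, 0.5% DMSO, n=2. Readout: CYP2E1 mRNA qRT-PCR vs ACTB/GAPDH/POLR2A; bidirectional fit vs DMSO.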

CYP4A11 (gene 1579) = test: LTEA_HepaRG_CYP4A11: Life Technologies and Expression Analysis (LTEA) Assay for CYP4A11 using HepaRG (AID 2283486)
Method in brief: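 HepaRG, 48 h chem exposure, 8 conc (100 uM top, half-log), 0.5% DMSO vehicle; qRT-PCR readout, housekeeping-gene normalized; bidirectional curve fit vs DMSO baseline.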

[1] = read-out: Cytochrome P450 3A4 (Homo sapiens) (UniProt P08684); test: LTEA_HepaRG_CYP3A4: Life Technologies and Expression Analysis (LTEA) Assay for CYP3A4 using HepaRG (AID 2283487)
Method in brief: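 In a human hepatic line (HepaRG), duplicate wells were treated 48 h with up to 100 uM chemical in half-log dilutions. Endpoint: CYP3A4 mRNA induction or loss relative to 0.5% DMSO vehicle, by qRT-PCR.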

[2] = read-out: DNA damage-inducible transcript 3 (DDIT3), DDIT3 (gene 1649); test: LTEA_HepaRG_DDIT3: Life Technologies and Expression Analysis (LTEA) Assay for DNA damage-inducible transcript 3 (DDIT3) using HepaRG (AID 2283488)
Method in brief: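 HepaRG plated 48 h, switched to serum-free induction medium, dosed 48 h (100 uM top, half-log, 8 pts, 0.5% DMSO, n=2); RNA isolated; DDIT3 by qRT-PCR; bidirectional curve fit vs DMSO.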

[3] = read-out: Pro-epidermal growth factor (Homo sapiens) (UniProt P01133); test: LTEA_HepaRG_EGF: Life Technologies and Expression Analysis (LTEA) Assay for Epidermal growth factor (EGF) using HepaRG (AID 2283489)
Method in brief: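 HepaRG, 48 h dosing, 100 uM top, half-log x8, 0.5% DMSO. Readout: TaqMan qRT-PCR (Fluidigm array), housekeeping-normalized. Gain or loss of signal fit vs DMSO.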

[4] = read-out: Early growth response protein 1 (EGR1) transcription factor, EGR1 (gene 1958); test: LTEA_HepaRG_EGR1: Life Technologies and Expression Analysis (LTEA) Assay for Early growth response protein 1 (EGR1) transcription factor using HepaRG (AID 2283490)
Method in brief: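 Differentiated human HepaRG cells in serum-free induction medium were exposed in duplicate for 48 h to eight concentrations (top 100 uM, half-log steps) in 0.5% DMSO. EGR1 mRNA was quantified by qRT-PCR, normalized to ACTB, GAPDH and POLR2A, and fitted bidirectionally versus DMSO.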

[5] = read-out: Ezrin (EZR), EZR (gene 7430); test: LTEA_HepaRG_EZR: Life Technologies and Expression Analysis (LTEA) Assay for Ezrin (EZR) using HepaRG (AID 2283491)
Method in brief: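 Gain or loss of EZR mRNA is scored relative to 0.5% DMSO in human HepaRG cultures treated 48 h with test chemicals in duplicate, eight half-log concentrations from 100 uM.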

[6] = read-out: Cytochrome P450 3A7 (Homo sapiens) (UniProt P24462); test: LTEA_HepaRG_CYP3A7: Life Technologies and Expression Analysis (LTEA) Assay for CYP3A7 using HepaRG (AID 2283492)
Method in brief: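 Human HepaRG liver cells, 48 h post-plating, switched to serum-free induction medium and exposed in duplicate for 48 h. Dosing: 100 uM top, half-log dilutions, 8 points, 0.5% DMSO vehicle. Read-out: CYP3A7 mRNA, gain or loss fitted against DMSO baseline.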

CYP3A5 (gene 1577) = test: LTEA_HepaRG_CYP3A5: Life Technologies and Expression Analysis (LTEA) Assay for CYP3A5 using HepaRG (AID 2283493)
Method in brief: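 HepaRG plated 48 h, switched to serum-free induction medium, chemicals added 48 h (max 100 uM, half-log, 0.5% DMSO). RNA isolated; CYP3A5 by TaqMan qRT-PCR. Gain/loss vs DMSO.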

[7] = read-out: Fatty Acid-Binding Protein 1 (FABP1), FABP1 (gene 2168); test: LTEA_HepaRG_FABP1: Life Technologies and Expression Analysis (LTEA) Assay for Fatty Acid-Binding Protein 1 (FABP1) using HepaRG (AID 2283494)
Method in brief: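 Differentiated human HepaRG cells were exposed in duplicate for 48 h in serum-free induction medium to 8-point half-log concentration series topping at 100 uM in 0.5% DMSO. FABP1 mRNA measured by TaqMan qRT-PCR, normalized to ACTB/GAPDH/POLR2A; bidirectional fit versus DMSO.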

[8] = read-out: Cytochrome P450 4A22 (Homo sapiens) (UniProt Q5TCH4); test: LTEA_HepaRG_CYP4A22: Life Technologies and Expression Analysis (LTEA) Assay for Cytochrome P450 4A22 (CYP4A22) using HepaRG (AID 2283495)
Method in brief: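 Readout is CYP4A22 transcript induction or loss, quantified by qRT-PCR and normalized to ACTB, GAPDH and POLR2A. Human HepaRG cells receive test chemicals for 48 h at eight half-log concentrations from 100 uM in 0.5% DMSO.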

[9] = read-out: Cytochrome P450 7A1 (Homo sapiens) (UniProt P22680); test: LTEA_HepaRG_CYP7A1: Life Technologies and Expression Analysis (LTEA) Assay for Cytochrome P450 7A1 (CYP7A1) using HepaRG (AID 2283496)
Method in brief: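 HepaRG cells plated 48 h, then switched to serum-free induction medium and exposed in duplicate for 48 h to 8-point half-log series from 100 uM in 0.5% DMSO. CYP7A1 mRNA by qRT-PCR (TaqMan), normalized to ACTB/GAPDH/POLR2A; bidirectional fit versus DMSO.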

[10] = read-out: Glutathione S-Transferase (GSTA2), GSTA2 (gene 2939); test: LTEA_HepaRG_GSTA2: Life Technologies and Expression Analysis (LTEA) Assay for Glutathione S-Transferase (GSTA2) using HepaRG (AID 2283497)
Method in brief: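 Human HepaRG cells, plated 48 h, then exposed in serum-free induction medium for 48 h to eight half-log concentrations up to 100 uM in 0.5% DMSO, duplicate. GSTA2 mRNA by qRT-PCR, normalized to ACTB/GAPDH/POLR2A; bidirectional fit versus DMSO.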

[11] = read-out: Glutamate-cysteine ligase catalytic (GCLC), GCLC (gene 2729); test: LTEA_HepaRG_GCLC: Life Technologies and Expression Analysis (LTEA) Assay for Glutamate-cysteine ligase catalytic (GCLC) using HepaRG (AID 2283498)
Method in brief: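 Differentiated human HepaRG cells, plated 48 h then switched to serum-free induction medium, were exposed in duplicate for 48 h to 8 half-log concentrations topping at 100 uM in 0.5% DMSO. GCLC mRNA was quantified by qRT-PCR against ACTB, GAPDH and POLR2A.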

[12] = read-out: growth arrest and DNA damage 45 (GADD45G), GADD45G (gene 10912); test: LTEA_HepaRG_GADD45G: Life Technologies and Expression Analysis (LTEA) Assay for growth arrest and DNA damage 45 (GADD45G) using HepaRG (AID 2283499)
Method in brief: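 Gain or loss of GADD45G mRNA, quantified by TaqMan qRT-PCR against three housekeeping genes, is fitted in both directions relative to 0.5% DMSO. Human HepaRG cultures receive test chemical for 48 h at up to 100 uM.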

[13] = read-out: Glutamate-cysteine ligase regulatory (GCLM), GCLM (gene 2730); test: LTEA_HepaRG_GCLM: Life Technologies and Expression Analysis (LTEA) Assay for Glutamate-cysteine ligase regulatory (GCLM) using HepaRG (AID 2283500)
Method in brief: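 Cells were plated, cultured 48 h, switched to serum-free induction medium, then dosed in duplicate for 48 h at eight half-log concentrations up to 100 uM. RNA was then profiled by qRT-PCR; gain or loss versus DMSO was fitted.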

[14] = read-out: Glutathione S-transferase M3 (GSTM3), GSTM3 (gene 2947); test: LTEA_HepaRG_GSTM3: Life Technologies and Expression Analysis (LTEA) Assay for Glutathione S-transferase M3 (GSTM3) using HepaRG (AID 2283501)
Method in brief: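 HepaRG, plated 48 h, then serum-free induction medium; test chemical 48 h, duplicate; 100 uM top, half-log x8, 0.5% DMSO. Read-out: GSTM3 mRNA (TaqMan qRT-PCR, Fluidigm array). Bidirectional fit vs DMSO.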

[15] = read-out: Heat shock 70 kDa protein 1 (HSPA1A), gene 3303; test: LTEA_HepaRG_HSPA1A: Life Technologies and Expression Analysis (LTEA) Assay for Heat shock 70 kDa protein 1 (HSPA1A) using HepaRG (AID 2283502)
Method in brief: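 Readout is HSPA1A transcript level by microfluidic qRT-PCR, normalized to three housekeeping genes and analysed for gain or loss of signal relative to 0.5% DMSO. Human HepaRG cultures received test chemicals for 48 h at up to 100 uM.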

[16] = read-out: Hypoxia-inducible factor 1-alpha (Homo sapiens) (UniProt Q16665); test: LTEA_HepaRG_HIF1A: Life Technologies and Expression Analysis (LTEA) Assay for Hypoxia-inducible factor 1 (HIF1A) Trancription factor using HepaRG (AID 2283503)
Method in brief: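 Differentiated HepaRG cells in serum-free induction medium exposed 48 h, in duplicate, to 8-point half-log series from 100 uM in 0.5% DMSO. HIF1A mRNA measured by TaqMan qRT-PCR, normalized to ACTB/GAPDH/POLR2A, fitted bidirectionally versus DMSO.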

[17] = read-out: 3-Hydroxy-3-Methylglutaryl-CoA Synthase 2 (HMGCS2), HMGCS2 (gene 3158); test: LTEA_HepaRG_HMGCS2: Life Technologies and Expression Analysis (LTEA) Assay for 3-Hydroxy-3-Methylglutaryl-CoA Synthase 2 (HMGCS2) using HepaRG (AID 2283504)
Method in brief: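 HepaRG, plated 48 h then switched to serum-free induction media; cmpd 8-pt, max 100 uM, 1/2-log, 0.5% DMSO, n=2, 48 h. HMGCS2 mRNA by Fluidigm TaqMan qRT-PCR, ACTB/GAPDH/POLR2A norm; bidirectional fit vs DMSO.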

Measured: AC50

Sequence of Hypoxia-inducible factor 1-alpha (Homo sapiens) (Q16665 whole entry, looked up): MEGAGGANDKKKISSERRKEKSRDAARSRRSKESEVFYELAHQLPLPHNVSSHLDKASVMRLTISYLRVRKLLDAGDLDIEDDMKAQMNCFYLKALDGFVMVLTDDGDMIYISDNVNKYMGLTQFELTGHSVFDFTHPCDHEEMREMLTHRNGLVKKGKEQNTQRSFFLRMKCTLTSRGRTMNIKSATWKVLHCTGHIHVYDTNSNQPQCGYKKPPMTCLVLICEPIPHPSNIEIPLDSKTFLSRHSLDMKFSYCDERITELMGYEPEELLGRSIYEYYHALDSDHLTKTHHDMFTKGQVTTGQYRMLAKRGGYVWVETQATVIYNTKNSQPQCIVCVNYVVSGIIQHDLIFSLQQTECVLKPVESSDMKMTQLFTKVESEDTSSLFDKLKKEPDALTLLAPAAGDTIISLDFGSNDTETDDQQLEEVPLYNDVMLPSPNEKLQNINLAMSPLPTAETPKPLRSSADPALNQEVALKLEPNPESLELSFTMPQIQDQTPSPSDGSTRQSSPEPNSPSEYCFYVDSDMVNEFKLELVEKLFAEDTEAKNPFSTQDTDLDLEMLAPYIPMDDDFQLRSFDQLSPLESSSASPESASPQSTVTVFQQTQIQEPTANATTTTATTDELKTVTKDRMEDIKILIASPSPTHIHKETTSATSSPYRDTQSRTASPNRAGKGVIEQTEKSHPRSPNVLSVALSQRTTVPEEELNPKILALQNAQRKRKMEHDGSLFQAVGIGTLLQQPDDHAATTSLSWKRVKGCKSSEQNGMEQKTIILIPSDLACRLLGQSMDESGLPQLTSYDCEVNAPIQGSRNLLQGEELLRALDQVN
Sequence of Cytochrome P450 3A4 (Homo sapiens) (P08684 whole entry, looked up): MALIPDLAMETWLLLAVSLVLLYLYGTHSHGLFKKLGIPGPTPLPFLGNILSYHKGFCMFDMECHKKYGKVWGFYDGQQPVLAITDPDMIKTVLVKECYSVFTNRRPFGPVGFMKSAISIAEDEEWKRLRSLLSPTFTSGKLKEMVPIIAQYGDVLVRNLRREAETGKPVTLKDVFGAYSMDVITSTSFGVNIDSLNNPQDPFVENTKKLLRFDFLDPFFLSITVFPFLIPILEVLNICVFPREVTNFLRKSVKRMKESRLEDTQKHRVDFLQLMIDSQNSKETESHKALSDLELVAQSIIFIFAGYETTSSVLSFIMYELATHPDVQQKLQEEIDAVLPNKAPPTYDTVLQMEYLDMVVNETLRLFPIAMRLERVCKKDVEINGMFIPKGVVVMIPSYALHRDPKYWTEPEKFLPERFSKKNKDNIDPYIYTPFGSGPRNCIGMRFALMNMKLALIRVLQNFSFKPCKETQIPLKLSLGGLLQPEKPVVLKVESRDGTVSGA
Sequence of Cytochrome P450 3A7 (Homo sapiens) (P24462 whole entry, looked up): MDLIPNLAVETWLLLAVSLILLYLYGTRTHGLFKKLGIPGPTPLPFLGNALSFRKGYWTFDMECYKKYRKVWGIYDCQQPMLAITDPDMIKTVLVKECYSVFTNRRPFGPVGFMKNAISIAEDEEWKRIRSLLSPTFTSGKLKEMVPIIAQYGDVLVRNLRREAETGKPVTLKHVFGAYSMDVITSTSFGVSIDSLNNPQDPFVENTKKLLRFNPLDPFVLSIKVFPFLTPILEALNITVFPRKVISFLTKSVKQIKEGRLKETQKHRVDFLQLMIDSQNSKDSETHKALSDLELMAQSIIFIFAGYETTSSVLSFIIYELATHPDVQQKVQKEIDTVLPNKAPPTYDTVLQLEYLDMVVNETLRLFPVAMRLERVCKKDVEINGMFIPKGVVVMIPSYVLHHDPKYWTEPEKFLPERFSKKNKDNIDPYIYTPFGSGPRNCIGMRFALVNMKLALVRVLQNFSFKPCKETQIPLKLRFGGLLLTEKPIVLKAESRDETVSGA

C[C@](N)(Cc1ccc(O)c(O)c1)C(=O)O
inactive: all assays above

Nc1cccc(N)c1
inactive: all assays above

CC(C)CCCCCCOC(=O)c1ccc(C(=O)OCCCCCCC(C)C)c(C(=O)OCCCCCCC(C)C)c1
inactive: all assays above

Cc1ccc(C)c(O)c1
inactive: all assays above

CCCCC(CC)COC(=O)c1ccc(C(=O)OCC(CC)CCCC)cc1 (stereo not given)
inactive: all assays above

O=P(OC(CCl)CCl)(OC(CCl)CCl)OC(CCl)CCl
inactive: CYP3A5 (gene 1577) | [14] | [15] | [16]
active: CYP2E1 (gene 1571) 56 µM | CYP4A11 (gene 1579) 67.8 µM | [1] 88.5 µM | [2] 79.1 µM | [3] 88.8 µM | [4] 91.6 µM | [5] 89.1 µM | [6] 9.92 µM | [7] 72.9 µM | [8] 79 µM | [9] 76.9 µM | [10] 75.6 µM | [11] 89.5 µM | [12] 94.3 µM | [13] 83.9 µM | [17] 72.8 µM

O=C(O)c1cccc(Oc2ccccc2)c1
active: CYP4A11 (gene 1579) 38.9 µM | [7] 50 µM
inactive: all other assays above

CCc1cc(SCc2sc(-c3ccc(C(F)(F)F)cc3)nc2CN2CCN(c3ccc(OC)cc3)CC2)ccc1OCC(=O)O
active: CYP2E1 (gene 1571) 75.4 µM | CYP4A11 (gene 1579) 74.7 µM | [1] 7.66 µM | [2] 3.85 µM | [4] 51.9 µM | [5] 94.3 µM | [6] 8.73 µM | CYP3A5 (gene 1577) 10.9 µM | [7] 76.8 µM | [8] 8.62 µM | [9] 7.1 µM | [10] 77 µM | [11] 94.1 µM | [12] 91.2 µM | [13] 26.5 µM | [15] 89.4 µM | [16] 91.1 µM | [17] 77.1 µM
inactive: [3] | [14]

O=C(CCCCCCCCc1cccnc1)N1CCC(C=C(c2ccccc2)c2ccccc2)CC1
inactive: [3] | [6] | CYP3A5 (gene 1577) | [14]
active: CYP2E1 (gene 1571) 14.1 µM | CYP4A11 (gene 1579) 12.6 µM | [1] 32 µM | [2] 22.1 µM | [4] 12.2 µM | [5] 13.1 µM | [7] 26.9 µM | [8] 22.7 µM | [9] 27.1 µM | [10] 28.7 µM | [11] 12.5 µM | [12] 22.8 µM | [13] 12.8 µM | [15] 81 µM | [16] 77.2 µM | [17] 22.9 µM

Cc1ccc(N)cc1O
active: CYP2E1 (gene 1571) 30.8 µM | [7] 23.1 µM | [9] 24.4 µM
inactive: all other assays above

O=C(O)c1cccc(N(Cc2cccnc2)c2ccc(OC(F)F)c(OC(F)F)c2)c1
active: CYP2E1 (gene 1571) 5.18 µM | [1] 43.5 µM | [4] 50 µM | [7] 87 µM | [9] 4.48 µM
inactive: all other assays above

— PubChem BioAssay (EPA / NIEHS)
